Many of the other results were omitted from the sample, so hits are more common in it than they were.
Dicer processing – inhibitors of Dicer pre-microRNA processing, primary screen, biochemical, cat-ELCCA, chemiluminescence; Endoribonuclease Dicer (Homo sapiens), Q9UPY3; 6% of 47,000 active; z-score at 25 µM; cat-ELCCA pre-miR-21 Dicer processing; stronger effect = higher value; in the data active = z-score above about 3, passing the limit was not always enough;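 note: plate controls were vehicle for no effect and no enzyme for full effect; higher signal means more uncleaved substrate so more Dicer inhibition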
Target sequence (Q9UPY3 whole entry, looked up): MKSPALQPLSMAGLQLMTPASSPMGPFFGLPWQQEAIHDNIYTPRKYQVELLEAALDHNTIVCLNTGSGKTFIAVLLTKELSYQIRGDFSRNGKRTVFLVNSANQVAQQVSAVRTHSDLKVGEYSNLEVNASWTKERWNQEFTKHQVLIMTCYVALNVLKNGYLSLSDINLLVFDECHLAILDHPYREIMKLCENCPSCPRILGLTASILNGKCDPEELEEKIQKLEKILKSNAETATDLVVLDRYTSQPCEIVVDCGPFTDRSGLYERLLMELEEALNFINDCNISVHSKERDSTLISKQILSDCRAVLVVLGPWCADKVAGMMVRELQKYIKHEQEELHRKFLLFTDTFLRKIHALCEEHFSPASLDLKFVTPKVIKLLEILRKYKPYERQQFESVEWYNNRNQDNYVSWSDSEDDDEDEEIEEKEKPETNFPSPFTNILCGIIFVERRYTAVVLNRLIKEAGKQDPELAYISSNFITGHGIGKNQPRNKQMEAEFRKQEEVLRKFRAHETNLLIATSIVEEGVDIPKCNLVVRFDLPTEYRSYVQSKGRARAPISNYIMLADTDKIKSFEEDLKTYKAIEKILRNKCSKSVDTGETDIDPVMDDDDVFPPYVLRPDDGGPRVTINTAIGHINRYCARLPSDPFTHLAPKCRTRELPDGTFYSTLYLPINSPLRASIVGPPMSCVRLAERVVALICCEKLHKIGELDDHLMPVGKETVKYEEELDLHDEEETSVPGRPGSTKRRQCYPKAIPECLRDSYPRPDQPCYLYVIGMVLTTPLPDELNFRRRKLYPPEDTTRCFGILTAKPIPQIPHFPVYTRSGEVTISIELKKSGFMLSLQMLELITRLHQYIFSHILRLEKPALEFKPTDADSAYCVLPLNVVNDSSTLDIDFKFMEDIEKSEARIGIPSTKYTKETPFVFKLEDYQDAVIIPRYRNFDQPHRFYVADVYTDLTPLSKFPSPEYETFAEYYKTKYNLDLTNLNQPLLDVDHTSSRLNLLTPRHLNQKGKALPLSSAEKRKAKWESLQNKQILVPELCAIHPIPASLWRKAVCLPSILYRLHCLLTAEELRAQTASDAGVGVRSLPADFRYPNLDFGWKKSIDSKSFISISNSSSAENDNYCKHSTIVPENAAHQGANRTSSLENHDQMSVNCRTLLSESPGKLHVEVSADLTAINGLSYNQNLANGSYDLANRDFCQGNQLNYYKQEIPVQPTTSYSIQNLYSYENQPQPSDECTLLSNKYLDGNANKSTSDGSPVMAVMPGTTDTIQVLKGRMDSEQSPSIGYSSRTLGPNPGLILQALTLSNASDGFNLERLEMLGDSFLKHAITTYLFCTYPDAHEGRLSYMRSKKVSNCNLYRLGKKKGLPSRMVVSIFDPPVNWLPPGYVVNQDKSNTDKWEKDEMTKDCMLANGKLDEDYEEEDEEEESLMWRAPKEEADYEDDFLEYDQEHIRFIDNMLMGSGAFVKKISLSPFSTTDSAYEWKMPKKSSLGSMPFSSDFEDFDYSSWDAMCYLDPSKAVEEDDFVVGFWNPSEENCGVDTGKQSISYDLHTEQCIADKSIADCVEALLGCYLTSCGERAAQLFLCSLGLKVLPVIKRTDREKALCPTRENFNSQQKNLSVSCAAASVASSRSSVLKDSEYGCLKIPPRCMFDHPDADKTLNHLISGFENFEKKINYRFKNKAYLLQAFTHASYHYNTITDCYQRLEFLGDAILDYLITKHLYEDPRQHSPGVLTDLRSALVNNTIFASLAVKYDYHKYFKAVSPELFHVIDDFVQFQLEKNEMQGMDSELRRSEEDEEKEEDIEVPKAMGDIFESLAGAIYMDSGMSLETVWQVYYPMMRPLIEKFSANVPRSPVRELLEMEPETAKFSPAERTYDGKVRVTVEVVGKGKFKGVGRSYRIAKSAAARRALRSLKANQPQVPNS
* hit, by the source's call.

SMILES	Dicer processing
CNC(=S)N(C)NC(=S)Nc1cc(Cl)cc(Cl)c1	0.59
Cc1cccc(C(=O)Nc2sc3c(c2C(=O)NC(C)(C)C)CCC3)c1	9.49
Cc1c(/C=N/NC(=O)NCc2ccccc2)sc2ccccc12	5.43*
C=C(C)CC1C(=O)N(S(=O)(=O)c2ccccc2Cl)N=C1C (configuration not stated)	1.32
Cc1cc2nc(NC3=NCN(Cc4ccco4)CN3)nc(C)c2cc1C	2.98
C(#Cc1ccc(C#CCN2CCCCC2)cc1)CN1CCCCC1	-0.81
N#Cc1c(-c2ccccc2)nc(N/N=C/c2cccs2)[nH]c1=O	3.79*
COC(=O)c1scc2c(Sc3nccn3C)cc(C(F)(F)F)nc12	0.21
Nc1ccc(Cl)c(-c2nc3ccccc3[nH]2)c1	0.01
Cc1cc(NC(=O)Nc2cc(C(F)(F)F)cc(C(F)(F)F)c2)nn1-c1ccccc1	1.73
CCC(Nc1n[nH]c(=O)[nH]c1=O)C(=O)OC (configuration not stated)	3.22*
O=C(CSc1nc2ccccc2nc1N1CCOCC1)N1CCN(c2cccc(Cl)c2)CC1	3.55*
O=C(O)C1C2C=CC(O2)C1C(=O)NCc1ccncc1 (configuration not stated)	-0.98
COc1cccc(C2Nc3ccccc3NC3=C2C(=O)CC(c2ccc(OC)c(OC)c2)C3)c1 (configuration not stated)	-0.54
COc1ccc2c(c1)CCCN2Cc1c[nH]c2ccccc12	-1.88
Cc1ccc(-c2nc(-c3cc4cc(C)ccc4[nH]c3=O)no2)cc1	1.47
O=C(CSc1nc2ccccc2nc1N1CCOCC1)NC1CC1	2.46
COC(=O)c1scc(C)c1NC(=O)C1CC1	-5.18
CC12N=NCC1C(=O)N(c1ccc(Cl)cc1)C2=O (configuration not stated)	3.05*
O=c1[nH]c2ccc(S(=O)(=O)NC3CCCCC3)cc2[nH]1	4.68*
COc1cccc(NC(=O)Nc2nnc(COc3ccccc3F)s2)c1	5*
O=C(NCc1cc(Cl)ccc1Cl)c1cc2cccc([N+](=O)[O-])c2[nH]1	-1.79
CC(C)OC(=O)c1cnn2c(C(F)(F)F)cc(-c3ccc(F)cc3)nc12	4.7*
Cc1c(C(=O)Nc2ccccc2SCc2cccc(Cl)c2F)cnn1-c1ccccc1	-2.31
N#Cc1c(-c2ccccc2)c(-c2ccccc2)nn(CC(=O)N/N=C/c2cccs2)c1=O	-0.43
SMILES	Dicer processing
CCOC(=O)N1CCc2c(sc(N)c2C#N)C1	-0.06
O=C(N/N=C/c1ccc(Cl)c(Cl)c1)N/N=C/c1ccc(Cl)c(Cl)c1	-2.83
COc1ccccc1Nc1nc2nonc2nc1Nc1cccc(Br)c1	1.64
CCOC(=O)NC(=S)Nc1cc(C)cc(C)n1	0.02
O/N=C/c1c(-c2ccc(Cl)cc2)[nH]c2ccccc12	4.97*
CCO/C=C(\C#N)S(=O)(=O)c1ccccc1	0.98
N/C(=N\OC(=O)CCn1cccc(C(F)(F)F)c1=O)c1ccccc1	0.61
Fc1ccccc1CN1CCN(CCCc2ccccc2)CC1	2.52
Nc1nnc(SCC(=O)Nc2ccc(F)c(F)c2F)s1	-0.64
FC(F)(F)c1cccc(Nc2cc(-c3ccccc3)nc3ncnn23)c1	0.54
Clc1ccc(SCSc2ccc(Cl)cc2)cc1	-1.33
COc1ccc(-c2cc(=S)sc(N)c2C#N)cc1OC	-2.71
Nc1c2cnc(N3CCCC3)nc2nc(=O)n1-c1ccc(Cl)cc1	1.14
CCOC(=O)c1c(C)c(C)n(CC2CC2)c1NC(=O)c1ccc(Cl)cc1	0.94
COc1ccc(C2CC(=O)C3=C(C2)Nc2nc4ccccc4n2C3c2ccccc2)cc1OC (configuration not stated)	0.02
N#C/C(=C\N)S(=O)(=O)c1ccc(Cl)cc1	0.02
CCOC(=O)C(OC(=O)Nc1ccccc1)C(OC(=O)Nc1ccccc1)C(=O)OCC (configuration not stated)	1.91
COc1ccc(C)c2c1N[C@@H](c1ccc(C(=O)O)cc1)[C@H]1CC=C[C@@H]21	1.77
O=c1c(=O)n2c(nn1Cc1ccccc1Cl)sc1ccccc12	-1.29
O=C(CSc1ncn[nH]1)c1ccc(Cl)cc1	0.08
CSc1nc2sc3c(c2c2nnc(SC(C)C(=O)N4CCOCC4)n12)CC(C(C)C)OC3 (configuration not stated)	-0.67
NC(N)=NC(N)=Nc1ccccc1	-0.24
Cc1cc(NC(=O)C2CCN(C(=O)OCc3ccccc3)CC2)n(C)n1	-3.75
CCOC(=O)C(C)Oc1ccc2c(=O)c(Oc3cccc(C)c3)c(C(F)(F)F)oc2c1 (configuration not stated)	-0.91
CN(C)/C=C1\COc2ccc(Cl)cc2C1=O	-0.28
SMILES	Dicer processing
O=C1CCCC2=C1C(c1ccncc1)n1nc(-c3cccc(Cl)c3)nc1N2 (configuration not stated)	-0.3
COc1cccc(C2Nc3c(C)cccc3-c3cc(C)nn32)c1OC (configuration not stated)	0.22
Nc1cc(=O)n(Cc2ccccc2)c(=O)n1-c1ccccc1	0.82
Cn1c(=O)c2c(nc(NCCCn3ccnc3)n2Cc2ccc(F)cc2)n(C)c1=O	3.45*
COc1ccc(-c2nc(C#N)c(N3CCN(C)CC3)o2)cc1	0.9
O=C(NNS(=O)(=O)c1ccccc1)c1sccc1OCc1ncc(C(F)(F)F)cc1Cl	-1.03
Cc1nn(C(=O)c2ccc([N+](=O)[O-])cc2)c(C)c1Cc1csc2ccc(Cl)cc12	0.62
CCCc1nnc(NC(CC)OC(=O)c2cc(C)nc3ccccc23)s1 (configuration not stated)	3.07*
O/N=C/c1c(-c2ccccc2Cl)[nH]c2ccccc12	1.66
CC(CC(=O)O)CC(=O)Nc1nncs1 (configuration not stated)	-2.18
COc1ccc(CC2CCC(=NOC(=O)c3cccc(C(F)(F)F)c3)CC2)cc1 (configuration not stated)	0.6
O=C(O)CSc1n[nH]c(-c2ccc(Cl)cc2)n1	-0.66
CCOC(=O)N/N=C(\C)c1ccccc1O	0.81
CCN(/C=C/c1nnnn1-c1ccc(Cl)cc1)c1ccccc1	3.25*
COc1ccc(C2CC(=O)C3=C(C2)Nc2ccccc2NC3c2cccc3ccccc23)cc1OC (configuration not stated)	5.38*
CCOC(=O)NC(=S)Nc1ccc(C(C)(C)C)cc1Cl	2.68
CCOC(=O)c1c(N)sc2c1CCC2	-2.76
CN1CN=C(SCc2cccc(C#N)c2)NC1	-1.75
O=S(=O)(c1ccc(Cl)c(Cl)c1)c1ccccc1-c1ccccc1	-0.77
OC(COC1CCCCC1)Cn1c2ccccc2c2ccccc21 (configuration not stated)	-0.54
O=C(Cn1c(NCCO)nc2ccccc21)c1cccc(Br)c1	1.03
CCOC(=O)c1c(NC(=O)c2ccco2)sc2c1CCC(CC)C2 (configuration not stated)	-3.11
C=C(C)CC1C(=O)N(C(=O)c2c(Cl)cccc2Cl)N=C1C (configuration not stated)	3.38*
CCc1n(CC(O)COc2cccc(OC)c2)c2ccccc2[n+]1C (configuration not stated)	0.77
C=CCOc1cccc(C2c3c(oc4ccccc4c3=O)C(=O)N2c2nncs2)c1 (configuration not stated)	-1.27
O=C(c1ccc(N2C(=O)C3CC=C(Cl)CC3C2=O)cc1)N1CCOCC1 (configuration not stated)	4.55*
NNC(=O)Nc1ccc(C(F)(F)F)cc1Cl	0.71
Cc1cc(C)nc(N2CCN(C(=O)CSc3nc4ccccc4nc3N3CCOCC3)CC2)n1	1.18
COC(=O)c1[nH]c2ccccc2c1C(=O)OC	-1.19
